Values joined by “and” are separate entries in the source; they are usually repeats but may differ in a detail not shown here. Identical values can stand only once. Active and inactive are the calls of the source. How the source made its calls: active means hit-call score of the fitted dose curve at least 0.9, where 1 is the maximum; inactive means score below 0.9.
Legend:
[1] = ATG_CRE_CIS: Attagene CIS-FACTORIAL HepG2 Assay for human cAMP Responsive Element (CRE) binding protein 3 (AID 2282926); conditions: HepG2 CRE cis-reporter, Attagene multiplexed mRNA; actives raise or lower the signal
Procedure, shortened: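 Human liver HepG2, transient MRTU transfection, 24 h compound exposure. Total RNA → oligo(dT) RT → PCR → 6-FAM primer extension → HpaI cut → CE. Activity called both directions vs DMSO.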

[2] = target: CCAAT/enhancer-binding protein beta (Homo sapiens) (UniProt P17676); test: ATG_C_EBP_CIS: Attagene CIS-FACTORIAL HepG2 Assay for human CCAAT/Enhancer Binding Protein (C/EBP) beta (AID 2282927); conditions: HepG2 Attagene cis-factorial transcription factor reporter; actives raise or lower the signal
Procedure, shortened: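 Endogenous C/EBPb-driven reporter transcripts measured in transfected human HepG2 cells at 24 h via RT-PCR and capillary electrophoresis of labelled fragments. Activity fitted in both directions relative to DMSO baseline.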

[3] = ATG_CMV_CIS: Attagene CIS-FACTORIAL HepG2 Assay for human CMV (Internal Marker) (AID 2282928); conditions: HepG2 CMV promoter reporter, transcription factor profiling; actives raise or lower the signal;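 further: endpoint acts as a background internal control marker rather than a target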
Procedure, shortened: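 CMV internal-marker background readout in transiently transfected HepG2 cells bearing cis-regulated reporter units. Reporter mRNA is measured 24 h after dosing by RT-PCR and capillary electrophoresis, with bidirectional fitting against DMSO.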

[4] = ATG_DR4_LXR_CIS: Attagene CIS-FACTORIAL HepG2 Assay for human Liver X Receptor (LXR), DR4 submotif (AID 2282929); conditions: HepG2 Attagene DR4 cis-reporter, mRNA transcription; actives raise or lower the signal
Procedure, shortened: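 Total RNA from 24 h-treated, MRTU-transfected HepG2 cells underwent reverse transcription, PCR, fluorescent primer extension and restriction digestion before capillary electrophoresis. Both increases and decreases in reporter signal were fitted against DMSO.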

[5] = target: Aryl hydrocarbon receptor (Homo sapiens) (UniProt P35869); test: ATG_Ahr_CIS: Attagene CIS-FACTORIAL HepG2 Assay for human Aryl Hydrocarbon Receptor (Ahr) (AID 2282930); conditions: HepG2 AhR cis-factorial reporter transcription; actives raise or lower the signal
Procedure, shortened: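 Reporter mRNA levels, quantified by RT-PCR and fluorescent capillary electrophoresis, reflect endogenous AhR transcriptional activity in HepG2 cells carrying transfected cis-promoter reporter constructs. Readout at 24 h post-dose; gain or loss fitted against DMSO baseline.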

[6] = ATG_AP_1_CIS: Attagene CIS-FACTORIAL HepG2 Assay for human Activator Protein 1 (AP-1) (AID 2282931); conditions: HepG2 Attagene cis-factorial AP-1 reporter mRNA; actives raise or lower the signal
Procedure, shortened: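 HepG2, transient cis-reporter transfection; 24 h; readout RT-PCR/CE fluorescence; DMSO baseline, gain and loss fitted.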

[7] = ATG_AP_2_CIS: Attagene CIS-FACTORIAL HepG2 Assay for human Activator Protein 2 (AP-2) (AID 2282932); conditions: HepG2 AP-2 cis-reporter, Attagene transcription factor profiling; actives raise or lower the signal
Procedure, shortened: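 HepG2, transient MRTU transfection, cis-regulated reporters; 24 h compound exposure; RNA isolated, RT-PCR, 6-FAM labelling, HpaI digest, CE fluorescence. DMSO = negative control/baseline, bidirectional fit.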

[8] = ATG_BRE_CIS: Attagene CIS-FACTORIAL HepG2 Assay for human Bone Morphogenetic Protein (BMP) Response Element (BRE) (AID 2282933); conditions: HepG2 BMP response element reporter, Attagene transcription factor profiling; actives raise or lower the signal
Procedure, shortened: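 Transient MRTU transfection of human HepG2 liver cells; 24 h compound treatment; total RNA isolated, reverse-transcribed, PCR-amplified, 6-FAM labelled, HpaI-cut, capillary electrophoresis. DMSO = negative control/baseline, bidirectional fit.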

[9] = target: Retinoic acid receptor alpha (Homo sapiens) (UniProt P10276); test: ATG_DR5_RAR_CIS: Attagene CIS-FACTORIAL HepG2 Assay for human Retinoic Acid Receptor Alpha (RARE), DR5 submotif (AID 2282934); conditions: HepG2 Attagene cis-factorial RARE DR5 reporter, mRNA; actives raise or lower the signal;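 on AC50: reporter responds to endogenous RAR alpha beta and gamma in HepG2 not RARA alone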
Procedure, shortened: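 Reporter transcripts from a DR5-regulated unit, measured via RT-PCR plus capillary electrophoresis, reflect endogenous RAR activity in transiently transfected human HepG2 liver cells. Exposure lasted 24 h; gain or loss of signal scored against DMSO.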

[10] = target: Transcription factor E2F1 (Homo sapiens) (UniProt Q01094); test: ATG_E2F_CIS: Attagene CIS-FACTORIAL HepG2 Assay for human E2F Transcription Factor 1 (AID 2282935); conditions: HepG2 Attagene cis-reporter, E2F reporter RNA transcripts; actives raise or lower the signal
Procedure, shortened: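 Cis-element reporter mRNA induction in transiently transfected HepG2, 24 h exposure. Activity fitted in both directions relative to DMSO negative control.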

[11] = ATG_E_Box_CIS: Attagene CIS-FACTORIAL HepG2 Assay for human Enhancer Box (E-box) (AID 2282936); conditions: HepG2 E-box cis-reporter transcription, actives raise or lower the signal
Procedure, shortened: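 Cells: HepG2 (human liver), transient MRTU transfection. Exposure 24 h. RNA → oligo(dT) RT → PCR → 6-FAM label → HpaI → CE. Activity fitted both directions relative to DMSO.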

[12] = ATG_M_61_CIS: Attagene CIS-FACTORIAL HepG2 Assay for M61 Transcription Factor (Internal Marker) (AID 2282937); conditions: HepG2 Attagene CIS-FACTORIAL M61 internal marker reporter; actives raise or lower the signal
Procedure, shortened: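 Transfect HepG2 with MRTUs; dose 24 h; isolate RNA; reverse-transcribe with DNase I treatment; PCR-amplify, FAM-label and cut with HpaI for 2 h at 37 C; resolve by CE. Bidirectional fitting against DMSO.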

[13] = ATG_EGR_CIS: Attagene CIS-FACTORIAL HepG2 Assay for human Early Growth Response 1 (EGR1) (AID 2282938); conditions: HepG2 Attagene CIS-FACTORIAL EGR reporter mRNA; actives raise or lower the signal
Procedure, shortened: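 After a 24 h treatment of transiently transfected HepG2 cells, total RNA was reverse-transcribed and reporter sequences PCR-amplified, labelled and run on capillary electrophoresis. Reporters sit under cis-regulatory promoters sensing endogenous factors.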

Measured: AC50

Chain of Transcription factor E2F1 (Homo sapiens) (Q01094 whole entry, looked up): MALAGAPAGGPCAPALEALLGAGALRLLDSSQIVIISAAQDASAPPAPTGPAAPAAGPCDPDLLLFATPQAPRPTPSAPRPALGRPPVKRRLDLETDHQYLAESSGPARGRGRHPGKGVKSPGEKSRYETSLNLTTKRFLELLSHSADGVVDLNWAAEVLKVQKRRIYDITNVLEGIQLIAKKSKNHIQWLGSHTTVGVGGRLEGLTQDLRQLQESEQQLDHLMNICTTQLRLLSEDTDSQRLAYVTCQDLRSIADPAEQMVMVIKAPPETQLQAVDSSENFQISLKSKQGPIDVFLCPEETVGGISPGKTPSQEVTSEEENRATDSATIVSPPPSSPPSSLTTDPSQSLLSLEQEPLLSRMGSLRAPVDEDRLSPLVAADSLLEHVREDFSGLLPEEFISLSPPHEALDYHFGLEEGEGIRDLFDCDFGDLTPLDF
Chain of CCAAT/enhancer-binding protein beta (Homo sapiens) (P17676 whole entry, looked up, the tested form may be a part): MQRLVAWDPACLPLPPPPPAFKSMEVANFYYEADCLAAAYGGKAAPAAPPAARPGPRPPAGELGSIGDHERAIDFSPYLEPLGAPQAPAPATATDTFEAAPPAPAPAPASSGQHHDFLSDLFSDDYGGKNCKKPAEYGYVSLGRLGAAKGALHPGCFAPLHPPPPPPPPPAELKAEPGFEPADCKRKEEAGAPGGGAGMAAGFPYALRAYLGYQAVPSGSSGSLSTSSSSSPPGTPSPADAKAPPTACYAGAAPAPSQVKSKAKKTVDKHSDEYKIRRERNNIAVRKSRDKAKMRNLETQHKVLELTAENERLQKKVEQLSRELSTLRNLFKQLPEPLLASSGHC
Chain of Aryl hydrocarbon receptor (Homo sapiens) (P35869 whole entry, looked up): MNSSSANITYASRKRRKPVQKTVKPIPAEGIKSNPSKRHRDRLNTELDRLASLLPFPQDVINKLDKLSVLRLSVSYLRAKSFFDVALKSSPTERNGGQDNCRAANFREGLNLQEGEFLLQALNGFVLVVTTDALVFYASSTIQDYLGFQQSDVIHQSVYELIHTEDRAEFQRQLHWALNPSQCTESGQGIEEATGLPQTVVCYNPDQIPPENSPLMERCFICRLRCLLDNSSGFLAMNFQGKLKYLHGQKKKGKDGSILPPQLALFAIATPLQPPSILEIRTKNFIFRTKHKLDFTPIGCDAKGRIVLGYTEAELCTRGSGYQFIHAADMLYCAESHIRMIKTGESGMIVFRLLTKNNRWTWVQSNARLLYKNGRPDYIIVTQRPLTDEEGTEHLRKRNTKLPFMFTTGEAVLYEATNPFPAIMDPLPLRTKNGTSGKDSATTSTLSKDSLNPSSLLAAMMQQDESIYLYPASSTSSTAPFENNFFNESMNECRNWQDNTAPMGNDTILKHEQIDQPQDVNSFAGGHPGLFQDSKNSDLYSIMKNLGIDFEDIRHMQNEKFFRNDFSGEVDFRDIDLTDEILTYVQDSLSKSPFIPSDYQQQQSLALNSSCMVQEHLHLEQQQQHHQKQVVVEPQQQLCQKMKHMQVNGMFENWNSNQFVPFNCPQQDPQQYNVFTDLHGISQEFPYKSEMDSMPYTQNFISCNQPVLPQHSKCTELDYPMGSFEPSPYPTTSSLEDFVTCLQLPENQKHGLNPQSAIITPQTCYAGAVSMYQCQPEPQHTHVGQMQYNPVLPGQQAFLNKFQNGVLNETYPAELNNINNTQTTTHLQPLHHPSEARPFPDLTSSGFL
Chain of Retinoic acid receptor alpha (Homo sapiens) (P10276 whole entry, looked up): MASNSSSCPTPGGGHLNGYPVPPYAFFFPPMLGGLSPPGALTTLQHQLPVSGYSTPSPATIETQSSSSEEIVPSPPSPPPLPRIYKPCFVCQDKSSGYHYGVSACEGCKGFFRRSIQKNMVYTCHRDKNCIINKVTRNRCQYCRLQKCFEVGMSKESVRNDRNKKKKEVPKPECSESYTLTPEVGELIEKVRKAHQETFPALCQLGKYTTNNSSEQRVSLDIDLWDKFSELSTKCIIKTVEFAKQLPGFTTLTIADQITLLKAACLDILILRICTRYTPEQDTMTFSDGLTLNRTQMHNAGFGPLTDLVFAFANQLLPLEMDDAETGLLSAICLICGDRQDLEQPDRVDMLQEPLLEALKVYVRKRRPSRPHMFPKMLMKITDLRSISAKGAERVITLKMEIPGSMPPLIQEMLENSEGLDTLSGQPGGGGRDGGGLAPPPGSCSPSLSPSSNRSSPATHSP

CCOP(=S)(OCC)SCS(=O)(=O)C(C)(C)C
active: [4] 29.2 µM
not listed: [13]
inactive: all other assays above

Nc1c(Oc2ccccc2)cc(O)c2c1C(=O)c1ccccc1C2=O
active: [5] 1.71 µM | [8] 13.2 µM
inactive: all other assays above

N#Cc1ccccc1Cl
inactive: all assays above

O=C(CCl)NCO
inactive: all assays above

Cc1cc(Cl)ccc1OCCCC(=O)O
not listed: [11] | [12] | [13]
inactive: all other assays above

Nc1nc(N)nc(Cl)n1
inactive: all assays above

CC[N+](CC)(CC)CC
inactive: all assays above

CCOC(=O)C(SP(=S)(OC)OC)c1ccccc1 (stereo unspecified)
not listed: [13]
inactive: all other assays above

O=C1C[C@@H]2OCC=C3CN4CC[C@]56c7ccccc7N1[C@H]5[C@H]2[C@H]3C[C@H]46
not listed: [13]
inactive: all other assays above

ClCc1ccccc1Cl
active: [1] 83.5 µM | [4] 50.6 µM
inactive: all other assays above

O=C(NC(=O)c1c(F)cccc1F)Nc1cc(Cl)c(Oc2ncc(C(F)(F)F)cc2Cl)c(Cl)c1
active: [4] 4.57 µM
not listed: [12]
inactive: all other assays above

CN(N=O)C(N)=O
inactive: all assays above

COC(=O)Nc1cccc(OC(=O)Nc2cccc(C)c2)c1
inactive: all assays above

Nc1ccc(Br)cc1
active: [5] 25.4 µM
inactive: all other assays above

CN(N=O)c1ccc([N+](=O)[O-])cc1
active: [5] 26.8 µM
inactive: all other assays above

CCCCCCCCCCCCCl
inactive: all assays above

Cc1ccc2nc3sc(=O)sc3nc2c1
active: [1] 6.6 µM | [2] 25 µM | [4] 22.4 µM | [7] 9.68 µM | [8] 25 µM | [9] 6.63 µM
inactive: all other assays above

CCCCCCCCCCCCBr
active: [4] 48.2 µM
inactive: all other assays above

O=[N+]([O-])c1ccc(Nc2ccccc2)cc1
active: [8] 163 µM
inactive: all other assays above

CN(CCCC(O)c1cccnc1)N=O (stereo unspecified)
inactive: all assays above

O=[N+]([O-])c1cc([As](=O)(O)O)ccc1O
not listed: [12]
inactive: all other assays above

Cc1cc(Cl)ccc1OC(C)C(=O)O (stereo unspecified)
active: [5] 28.5 µM
not listed: [12]
inactive: all other assays above

Cc1cc(Cl)ccc1O
inactive: all assays above

CCCCN(CCCC)C(=S)[S-].CCCCN(CCCC)C(=S)[S-].[Ni+2]
inactive: all assays above

CNC(=O)O/N=C/C(C)(C)S(C)(=O)=O
inactive: all assays above

O=C/C(Cl)=C(/Cl)C(=O)O
active: [3] 94.3 µM | [4] 70.7 µM | [7] 61.5 µM | [11] 100 µM | [13] 145 µM
inactive: all other assays above

N#CCC#N
active: [9] 63.4 µM
inactive: all other assays above

Cl[C@H]1OCCO[C@@H]1Cl
inactive: all assays above

C=C(C)C(=O)OCCCCOC(=O)C(=C)C
inactive: all assays above

CN(C)[C@@H]1C(=O)C(C(N)=O)=C(O)[C@@]2(O)C(=O)C3=C(O)c4c(O)ccc(Cl)c4[C@@](C)(O)[C@H]3C[C@@H]12
active: [3] 25.9 µM | [6] 26.3 µM | [8] 30.3 µM
inactive: all other assays above

NNCCO
active: [5] 25.7 µM
inactive: all other assays above

O=C(O)COc1cc(Cl)c(Cl)cc1Cl
not listed: [12]
inactive: all other assays above

CCOc1ccc(N)cc1
inactive: all assays above

Cc1cc(Cl)ccc1N
active: [5] 41.4 µM and 33 µM
inactive: all other assays above

Oc1c(Br)cc(Br)cc1Br
active: [5] 49.5 µM | [6] 27.7 µM | [8] 126 µM | [11] 30.4 µM | [13] 31.9 µM
inactive: all other assays above

C=CC(=O)NC(C)(C)CC(C)=O
inactive: all assays above

CCOC(=O)OC1=C(c2cc(C)ccc2C)C(=O)NC12CCC(OC)CC2 (stereo unspecified)
inactive: all assays above
